According to PubChem BioAssay AID1159580 (chemical genetic matrix, 2015):
Where “and” joins values, the source holds several entries; their conditions need not be identical. Equal entries are not always repeated. In all, about 5,500 compounds went through this assay and about 2,000 (36%) were called active. Inconclusive results (about 18%) are left out. Rule as the data show it: active = normalized growth mostly below about 0.91 (no sharp cut-off); inconclusive = no clear call, values can overlap the other calls; inactive = mostly above about 0.92. The list shows a part of the results.

Experiment: chemical genetic growth profiling, strain panel (AID 1159580);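 also: tested at 20 µM; growth read once vehicle control cultures reached saturation at 30 °C; 1 = growth at the plate median or of vehicle wells; lower values mean less growth of the strain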
Conditions: S. cerevisiae deletion strains, growth OD

Measured: normalized growth

CC(CCC(=O)O)[C@H]1CCC2C3CC[C@@H]4C[C@H](O)CC[C@]4(C)C3C[C@H](O)[C@@]21C (some centres not stated)
inactive: locus YAL013W, strain DEP1, hits give low values 1.01 | locus YAL021C, strain ccr4, hits give low values 1.02 | locus YAL026C, strain drs2, hits give low values 0.98 | locus YAL030W, strain snc1, hits give low values 1.01 | locus YBL061C, strain skt5, hits give low values 0.983 | locus YBR009C, strain hhf1, hits give low values 1.03 | locus YBR021W, strain FUR4, hits give low values 1.04 | locus YBR023C, strain chs3, hits give low values 0.962 | locus YBR171W, strain sec66, hits give low values 0.989 | locus YBR229C, strain ROT2, hits give low values 0.987 | locus YBR231C, strain swc5, hits give low values 1.02 | locus YBR279W, strain paf1, hits give low values 0.99 | locus YCL011C, strain gbp2, hits give low values 0.974 | locus YCL016C, strain dcc1, hits give low values 0.948 | locus YCL029C, strain bik1, hits give low values 0.977 | locus YCL069W, strain vba3, hits give low values 0.972 | locus YCR088W, strain abp1, hits give low values 0.997 | locus YDL005C, strain med2, hits give low values 0.987 | locus YDL035C, strain GPR1, hits give low values 0.998 | locus YDL040C, strain nat1, hits give low values 0.993 | locus YDL074C, strain BRE1, hits give low values 1 | locus YDL101C, strain DUN1, hits give low values 1.01 | locus YDL185W, strain tfp1, hits give low values 1.02 | locus YDL192W, strain arf1, hits give low values 1 | locus YDR001C, strain nth1, hits give low values 0.984 | locus YDR069C, strain doa4, hits give low values 1.01 | locus YDR101C, strain arx1, hits give low values 1.01 | locus YDR137W, strain rgp1, hits give low values 0.894 | locus YDR150W, strain NUM1, hits give low values 1.01 | locus YDR159W, strain sac3, hits give low values 0.963 | locus YDR162C, strain NBP2, hits give low values 0.998 | locus YDR195W, strain ref2 1.01 | locus YDR297W, strain sur2, hits give low values 1 | locus YDR318W, strain mcm21, hits give low values 0.981 | locus YDR334W, strain swr1, hits give low values 0.98 | locus YDR335W, strain msn5, hits give low values 0.982 | locus YDR388W, hits give low values 0.996 | locus YDR392W, strain spt3, hits give low values 0.884 | locus YDR502C, strain sam2, hits give low values 1.02 | locus YEL003W, strain gim4, hits give low values 1.03 | locus YEL037C, strain rad23, hits give low values 0.979 | locus YEL061C, strain CIN8 (second series), hits give low values 1.01 | locus YEL061C, strain CIN8, hits give low values 1.01 | locus YER015W, strain faa2, hits give low values 1 | locus YER016W, strain bim1, hits give low values 0.975 | locus YER110C, hits give low values 0.982 | locus YER111C, strain swi4, hits give low values 1 | locus YER155C, strain BEM2 (second series), hits give low values 1.06 | locus YER155C, strain BEM2, hits give low values 1.03 | locus YER167W, strain BCK2, hits give low values 1.01 | locus YFR010W, strain ubp6, hits give low values 1.02 | locus YGL078C, strain dbp3, hits give low values 1.02 | locus YGL086W, strain mad1, hits give low values 1.02 | locus YGL167C, strain pmr1, hits give low values 0.999 | locus YGL173C, strain kem1, hits give low values 0.992 | locus YGL227W, strain vid30, hits give low values 1.01 | locus YGL240W, strain doc1, hits give low values 1.01 | locus YGL248W, strain PDE1, hits give low values 1.03 | locus YGL253W, strain hxk2, hits give low values 0.955 | locus YGR078C, strain PAC10, hits give low values 1.08 | locus YGR135W, strain pre9, hits give low values 1.04 | locus YHR013C, strain ard1, hits give low values 0.948 | locus YHR027C, strain rpn1, hits give low values 1 | locus YHR030C, strain SLT2, hits give low values 1.01 and 1.04 | locus YHR079C, strain IRE1 (second series), hits give low values 0.981 | locus YHR079C, strain IRE1, hits give low values 1.05 | locus YHR094C, strain hxt1, hits give low values 0.991 | locus YHR129C, strain ARP1, hits give low values 1.02 | locus YHR142W, strain chs7, hits give low values 0.926 | locus YHR200W, strain rpn10, hits give low values 1.02 | locus YIL066C, strain RNR3, hits give low values 0.999 | locus YIL073C, strain SPO22, hits give low values 1.06 | locus YIL125W, strain kgd1, hits give low values 0.988 | locus YIR030C, strain dcg1, hits give low values 1.01 | locus YJL092W, strain hpr5, hits give low values 0.999 | locus YJL095W, strain BCK1 (second series), hits give low values 0.991 | locus YJL095W, strain BCK1, hits give low values 1.04 | locus YJL115W, strain asf1, hits give low values 0.986 | locus YJL129C, strain trk1, hits give low values 0.959 | locus YJL134W, strain LCB3, hits give low values 1.01 | locus YJL154C, strain vps35, hits give low values 1.01 | locus YJL164C, strain tpk1, hits give low values 1 | locus YJL166W, strain qcr8, hits give low values 1.02 | locus YJL168C, strain set2, hits give low values 0.98 | locus YJL187C, strain SWE1 (second series), hits give low values 1.04 | locus YJR043C, strain POL32, hits give low values 1.01 | locus YJR066W, strain TOR1, hits give low values 0.99 | locus YKL009W, strain mrt4, hits give low values 0.942 | locus YKL068W, hits give low values 0.989 | locus YKL085W, strain MDH1 (second series), hits give low values 0.975 | locus YKL085W, strain MDH1, hits give low values 0.975 | locus YKL160W, strain elf1, hits give low values 0.937 | locus YKR001C, strain vps1, hits give low values 1.01 | locus YKR026C, strain gcn3, hits give low values 1 | locus YKR091W, strain srl3, hits give low values 0.988 | locus YLL001W, strain dnm1, hits give low values 1.01 | locus YLL026W, hits give low values 1 | locus YLL041C, strain sdh2, hits give low values 0.994 | locus YLR027C, strain aat2, hits give low values 0.991 | locus YLR039C, strain RIC1, hits give low values 0.941 | locus YLR058C, strain SHM2, hits give low values 1.01 | locus YLR102C, strain apc9, hits give low values 0.987 | locus YLR113W, strain HOG1, hits give low values 0.951 | locus YLR221C, strain rsa3, hits give low values 1.03 | locus YLR258W, strain gsy2, hits give low values 0.963 | locus YLR262C, strain YPT6 (second series), hits give low values 0.935 | locus YLR262C, strain YPT6, hits give low values 0.925 | locus YLR268W, strain sec22, hits give low values 0.989 | locus YLR320W, strain mms22, hits give low values 0.998 | locus YLR330W, strain CHS5, hits give low values 1.01 | locus YLR342W, strain FKS1 (second series), hits give low values 0.983 | locus YLR342W, strain FKS1, hits give low values 0.987 | locus YLR357W, strain rsc2, hits give low values 1.01 | locus YLR370C, strain arc18, hits give low values 0.972 | locus YLR371W, strain rom2, hits give low values 0.985 | locus YLR384C, strain iki3, hits give low values 0.992 | locus YLR418C, strain cdc73, hits give low values 1.03 | locus YML016C, strain PPZ1, hits give low values 1.01 | locus YML032C, strain rad52, hits give low values 1.01 | locus YML120C, strain ndi1, hits give low values 1.01 | locus YML124C, strain tub3, hits give low values 1.01 | locus YMR058W, strain fet3, hits give low values 1 | locus YMR078C, strain ctf18, hits give low values 0.981 | locus YMR125W, strain sto1, hits give low values 0.995 | locus YMR129W, hits give low values 0.98 | locus YMR205C, strain PFK2, hits give low values 0.969 | locus YMR223W, strain ubp8, hits give low values 1.02 | locus YMR231W, strain pep5, hits give low values 0.99 | locus YMR307W, strain GAS1, hits give low values 1.03 | locus YNL067W, strain RPL9B, hits give low values 1.03 | locus YNL071W, strain lat1, hits give low values 0.99 | locus YNL153C, strain GIM3, hits give low values 1.03 | locus YNL183C, strain NPR1, hits give low values 1 | locus YNL209W, strain ssb2, hits give low values 0.994 | locus YNL233W, strain BNI4, hits give low values 1.03 | locus YNL248C, strain rpa49, hits give low values 0.965 | locus YNL250W, strain rad50, hits give low values 1.01 | locus YNL271C, strain bni1, hits give low values 0.974 | locus YNL298W, strain CLA4, hits give low values 0.98 | locus YNL307C, strain MCK1, hits give low values 0.993 | locus YNL322C, strain KRE1 (second series), hits give low values 1 | locus YNL322C, strain KRE1, hits give low values 1.01 | locus YNR049C, strain mso1, hits give low values 0.988 | locus YNR052C, strain pop2, hits give low values 1.03 | locus YOL006C, strain TOP1, hits give low values 1.05 | locus YOL012C, strain htz1 1.39 | locus YOL147C, strain pex11, hits give low values 1 | locus YOR001W, strain rrp6, hits give low values 1.03 | locus YOR061W, strain CKA2, hits give low values 1 | locus YOR069W, strain VPS5, hits give low values 1 | locus YOR070C, strain gyp1, hits give low values 1 | locus YOR080W, strain dia2, hits give low values 0.986 | locus YOR083W, strain WHI5, hits give low values 0.927 | locus YOR106W, strain vam3, hits give low values 0.953 | locus YOR136W, strain idh2, hits give low values 1.02 | locus YOR144C, strain elg1, hits give low values 0.987 | locus YOR184W, strain ser1, hits give low values 0.994 | locus YOR231W, strain MKK1, hits give low values 1.03 | locus YOR265W, strain rbl2, hits give low values 0.997 | locus YOR270C, strain vph1, hits give low values 0.942 | locus YOR290C, strain snf2, hits give low values 0.952 | locus YOR316C, strain cot1, hits give low values 0.995 | locus YPL051W, strain arl3, hits give low values 0.958 | locus YPL078C, strain atp4, hits give low values 0.952 | locus YPL106C, strain sse1, hits give low values 0.985 | locus YPL240C, strain hsp82, hits give low values 0.99 | locus YPL256C, strain CLN2, hits give low values 1.08 | locus YPR119W, strain clb2, hits give low values 0.992 | locus YPR141C, strain kar3, hits give low values 0.992 | locus YPR163C, strain tif3, hits give low values 1 | locus YPR167C, strain met16, hits give low values 0.996 | strain wtn01, hits give low values 1.01
